Active and inactive are the calls of the source.
What was measured:
[1] = test system: Plasmodium falciparum Sir2 (PF13_0152, Sir2A); test: pfSir2 binders on small-molecule microarrays, primary screen, biochemical, small-molecule microarray, 635 nm fluorescence (AID 1098); details: small-molecule microarray binding, fluorescence 635 nm; higher = more signal;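 further: score merges spot fluorescence intensity with its signal-to-noise ratio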
[2] = small-molecule microarray binders of probe aDKK1, primary screen, biochemical, biotinylated probe, 635/667 nm fluorescence (AID 1099); details: higher = more signal;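 further: score merges 667nm spot fluorescence with signal to noise across triplicate slides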
[3] = small-molecule microarray binders of probe aCHRDL2, primary screen, biochemical, biotinylated probe, 635/667 nm fluorescence (AID 1100); details: higher = more signal
[4] = splicing luciferase reporter signal modulators, primary screen, spliceosome inhibition project, cell-based, HEK293, splice +/- reporter (AID 1101); details: luminescence, 24 h, higher = more signal, called active from +8 up or from −8 down;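 further: HEK293 cells carrying a splicing-competent luciferase reporter gene; test concentration not given here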
[5] = target: Fibroblast growth factor 10 (Homo sapiens) (UniProt O15520); test: FGF10 binders on small-molecule microarrays, primary screen, biochemical, small-molecule microarray, 635 nm fluorescence (AID 1102); details: FGF10 binding, fluorescence 635 nm, higher = more signal
Chain of Fibroblast growth factor 10 (Homo sapiens) (O15520 whole entry, looked up): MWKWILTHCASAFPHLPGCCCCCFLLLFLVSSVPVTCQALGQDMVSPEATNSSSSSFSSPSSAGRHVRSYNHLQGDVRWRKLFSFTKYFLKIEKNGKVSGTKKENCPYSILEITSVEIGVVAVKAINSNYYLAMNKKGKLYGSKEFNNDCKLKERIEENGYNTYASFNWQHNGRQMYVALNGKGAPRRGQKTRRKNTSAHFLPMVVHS

[6] = test system: glycogen synthase kinase-3 (GSK3A per assay name; protocol says GSK3B); test: GSK3 binders on small-molecule microarrays, primary screen, biochemical, small-molecule microarray, 635 nm fluorescence, GSK3A (AID 1103); details: small-molecule microarray binding, fluorescence 635 nm; higher = more signal; further: the record names both GSK3A and GSK3B
[7] = target: Epidermal growth factor receptor (Homo sapiens) (UniProt P00533); test: EGFR binders on small-molecule microarrays, primary screen, biochemical, small-molecule microarray, 635 nm fluorescence (AID 1104); details: EGFR binding, higher = more signal;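 further: score merges 667 nm emission intensity with spot signal to noise over triplicate slides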
Chain of Epidermal growth factor receptor (Homo sapiens) (P00533 whole entry, looked up): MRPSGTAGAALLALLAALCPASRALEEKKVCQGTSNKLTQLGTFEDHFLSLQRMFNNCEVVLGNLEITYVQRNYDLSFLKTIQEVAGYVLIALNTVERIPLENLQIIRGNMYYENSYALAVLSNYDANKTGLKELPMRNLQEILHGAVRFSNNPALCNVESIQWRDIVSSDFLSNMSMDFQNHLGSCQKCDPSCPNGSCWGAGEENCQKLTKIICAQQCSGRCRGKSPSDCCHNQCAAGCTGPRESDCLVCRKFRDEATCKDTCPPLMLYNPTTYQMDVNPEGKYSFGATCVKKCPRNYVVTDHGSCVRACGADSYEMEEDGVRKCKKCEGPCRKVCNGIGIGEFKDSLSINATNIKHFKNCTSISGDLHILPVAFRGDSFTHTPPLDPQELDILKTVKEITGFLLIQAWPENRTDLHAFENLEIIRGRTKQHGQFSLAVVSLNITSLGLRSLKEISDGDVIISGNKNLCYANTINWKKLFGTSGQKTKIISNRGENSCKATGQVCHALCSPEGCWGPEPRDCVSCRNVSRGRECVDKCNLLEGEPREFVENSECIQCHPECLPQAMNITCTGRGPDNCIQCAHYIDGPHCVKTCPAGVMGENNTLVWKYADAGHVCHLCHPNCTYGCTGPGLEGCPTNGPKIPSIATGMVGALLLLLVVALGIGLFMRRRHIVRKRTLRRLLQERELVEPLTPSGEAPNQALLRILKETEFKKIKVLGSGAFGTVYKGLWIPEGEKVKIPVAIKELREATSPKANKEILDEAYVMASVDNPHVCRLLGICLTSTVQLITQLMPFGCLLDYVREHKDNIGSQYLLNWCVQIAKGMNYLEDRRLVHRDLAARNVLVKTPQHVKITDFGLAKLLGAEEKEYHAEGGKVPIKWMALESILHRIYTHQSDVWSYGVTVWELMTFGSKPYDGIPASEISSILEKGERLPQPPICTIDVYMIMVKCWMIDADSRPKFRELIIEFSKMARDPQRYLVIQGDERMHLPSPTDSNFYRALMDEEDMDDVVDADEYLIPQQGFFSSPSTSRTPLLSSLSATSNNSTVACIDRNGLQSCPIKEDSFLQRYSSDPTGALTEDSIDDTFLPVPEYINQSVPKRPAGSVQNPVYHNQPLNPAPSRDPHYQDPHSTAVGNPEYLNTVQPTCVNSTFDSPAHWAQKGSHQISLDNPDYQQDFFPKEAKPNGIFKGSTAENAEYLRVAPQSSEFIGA

[8] = target: Follistatin-related protein 3 (Homo sapiens) (UniProt O95633); test: FSTL3 binders on small-molecule microarrays, primary screen, biochemical, small-molecule microarray, 635 nm fluorescence (AID 1105); details: FSTL3 binding, higher = more signal;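 further: score merges emission near 667 nm and signal to noise per printed spot across three slides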
Chain of Follistatin-related protein 3 (Homo sapiens) (O95633 whole entry, looked up): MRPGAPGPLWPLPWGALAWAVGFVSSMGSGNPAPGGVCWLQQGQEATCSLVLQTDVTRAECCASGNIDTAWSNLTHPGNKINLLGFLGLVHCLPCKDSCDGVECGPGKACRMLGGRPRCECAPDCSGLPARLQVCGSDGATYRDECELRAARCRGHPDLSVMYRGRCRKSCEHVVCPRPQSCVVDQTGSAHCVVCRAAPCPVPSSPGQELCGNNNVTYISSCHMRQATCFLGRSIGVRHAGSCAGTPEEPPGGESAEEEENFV

[9] = target: Dickkopf-related protein 1 (Homo sapiens) (UniProt O94907); test: DKK1 binders on small-molecule microarrays, primary screen, biochemical, small-molecule microarray, 635 nm fluorescence scan (AID 1106); details: DKK1 binding, higher = more signal;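 further: score merges emission near 667 nm with signal to noise over three replicate slides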
Chain of Dickkopf-related protein 1 (Homo sapiens) (O94907 whole entry, looked up): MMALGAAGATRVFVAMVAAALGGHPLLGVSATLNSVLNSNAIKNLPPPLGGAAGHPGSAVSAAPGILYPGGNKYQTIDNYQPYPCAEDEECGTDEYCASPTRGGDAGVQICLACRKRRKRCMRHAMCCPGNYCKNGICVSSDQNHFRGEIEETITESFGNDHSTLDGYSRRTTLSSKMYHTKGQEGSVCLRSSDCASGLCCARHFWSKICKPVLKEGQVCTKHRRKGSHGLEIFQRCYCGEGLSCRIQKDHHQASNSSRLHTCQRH

[10] = test system: Inhibin beta A chain (activin A); test: INHBA (activin A) binders on microarrays, primary screen, biochemical, small-molecule microarray, 635 nm fluorescence scan (AID 1107); details: small-molecule microarray binding, higher = more signal;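 further: mouse activin A protein probed at 4.33 µg/mL on printed slides; score merges bound-protein fluorescence near 667 nm with spot signal-to-noise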
[11] = test system: Human papillomavirus type 1a protein E7 (residues 44-93); test: HPV1a E7 fragment binders on microarrays, primary screen, biochemical, small-molecule microarray, residues 44-93, 635 nm fluorescence (AID 1108); details: small-molecule microarray binding, fluorescence 635 nm; higher = more signal;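 further: E7 fragment applied at 1 µg/mL in TBST for 1 h at 4 C; score combines spot fluorescence with its signal to noise ratio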
[12] = modulators of HCV replicon luciferase signal, primary screen, HCV replication inhibitor project, Huh7 cells, luciferase reporter (AID 1109); details: 48 h, higher = more signal;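 further: huh7 hepatoma cells harbouring a luciferase neomycin HCV replicon reporter; luciferase luminescence as measure of HCV replicon replication; test concentration not given here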
[13] = target: Left-right determination factor 2 (Homo sapiens) (UniProt O00292); test: LEFTY2 binders on small-molecule microarrays, primary screen, biochemical, small-molecule microarray, 635 nm fluorescence scan (AID 1110); details: LEFTY2 binding, higher = more signal
Chain of Left-right determination factor 2 (Homo sapiens) (O00292 whole entry, looked up): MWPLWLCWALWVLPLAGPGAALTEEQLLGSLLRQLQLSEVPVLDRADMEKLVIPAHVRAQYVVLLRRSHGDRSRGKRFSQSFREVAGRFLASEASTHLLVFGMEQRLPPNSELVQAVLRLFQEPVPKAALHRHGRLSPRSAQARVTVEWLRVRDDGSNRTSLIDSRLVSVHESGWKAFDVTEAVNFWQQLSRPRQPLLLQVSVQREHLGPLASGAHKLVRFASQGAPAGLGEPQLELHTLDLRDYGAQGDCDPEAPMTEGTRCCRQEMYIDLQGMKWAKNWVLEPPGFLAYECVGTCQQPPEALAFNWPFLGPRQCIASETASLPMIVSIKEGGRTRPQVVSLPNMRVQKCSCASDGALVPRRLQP

[14] = target: Calmodulin-1 (Homo sapiens) (UniProt P0DP23); test: CALM1 binders on microarrays, EGTA buffer, profiling panel, biochemical, small-molecule microarray, Cy5-labelled CALM1 (AID 1111); details: Cy5-CALM1 binding fluorescence, higher = more signal;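 further: labelled calmodulin applied in Tris saline Tween buffer holding calcium plus EGTA and DTT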
[15] = target: Calmodulin-1 (Homo sapiens) (UniProt P0DP23); test: calcium-bound CALM1 binders on microarrays, profiling panel, artefact control for SMM control-protein annotation, biochemical, small-molecule microarray, Cy5-labelled CALM1, plus calcium (AID 1112); details: Cy5-CALM1 binding fluorescence, higher = more signal;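 further: score merges spot fluorescence with signal to noise from triplicate slides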
[16] = small-molecule microarray binders of probe aWnt5a, primary screen, biochemical, biotinylated probe, 635/667 nm fluorescence (AID 1113); details: higher = more signal;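 further: score merges 667 nm fluorescence intensity with signal-to-noise per printed feature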
[17] = small-molecule microarray binders of probe aShh, primary screen, biochemical, biotinylated probe, 635/667 nm fluorescence (AID 1114); details: higher = more signal;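 further: probe is biotin-labelled aShh protein from a stem cell growth factor screen; measures binding of labelled protein to compounds printed on the slide; score merges feature fluorescence at 667 nm with signal-to-noise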
[18] = small-molecule microarray binders of probe aNog, primary screen, biochemical, biotinylated probe, 635/667 nm fluorescence (AID 1115); details: higher = more signal;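 further: probe is biotinylated aNog protein used at 0.15 µg/mL for 1 h at 4 C; z-score combines 667 nm fluorescence of each spot with its signal to noise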
[19] = target: Torsin-1A-interacting protein 1 (Homo sapiens) (UniProt Q5JTV8); test: LAP1 binders from COS7 cell lysate, primary screen, small-molecule microarray, 635/667 nm fluorescence (AID 1116); details: COS7-hLAP1 lysate binding, 635 nm fluorescence, higher = more signal
Chain of Torsin-1A-interacting protein 1 (Homo sapiens) (Q5JTV8 whole entry, looked up): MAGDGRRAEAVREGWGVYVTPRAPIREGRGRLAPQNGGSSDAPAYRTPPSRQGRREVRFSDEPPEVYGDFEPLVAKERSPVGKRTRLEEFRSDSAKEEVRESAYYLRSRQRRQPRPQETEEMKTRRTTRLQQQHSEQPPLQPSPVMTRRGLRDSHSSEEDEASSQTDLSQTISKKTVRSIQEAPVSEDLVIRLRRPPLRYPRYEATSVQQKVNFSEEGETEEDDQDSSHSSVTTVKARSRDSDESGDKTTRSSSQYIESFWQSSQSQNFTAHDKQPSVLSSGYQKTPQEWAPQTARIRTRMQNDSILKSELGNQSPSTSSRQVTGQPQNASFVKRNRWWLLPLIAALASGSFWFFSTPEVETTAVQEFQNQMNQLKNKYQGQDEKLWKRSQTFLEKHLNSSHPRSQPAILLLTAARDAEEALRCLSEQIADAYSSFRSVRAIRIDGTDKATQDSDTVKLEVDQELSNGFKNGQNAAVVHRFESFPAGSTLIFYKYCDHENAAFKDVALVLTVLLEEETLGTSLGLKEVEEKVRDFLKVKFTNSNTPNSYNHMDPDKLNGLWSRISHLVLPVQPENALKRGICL

[20] = target: Alpha-bungarotoxin (Bungarus multicinctus) (UniProt P60615); test: alpha-bungarotoxin binders on microarray, profiling panel, artefact control for SMM control protein annotation, biochemical, small-molecule microarray, Alexa647 label, 635/667 nm fluorescence (AID 1117); details: alpha-BTX-A647 binding fluorescence, higher = more signal
Chain of Alpha-bungarotoxin (Bungarus multicinctus) (P60615 whole entry, looked up): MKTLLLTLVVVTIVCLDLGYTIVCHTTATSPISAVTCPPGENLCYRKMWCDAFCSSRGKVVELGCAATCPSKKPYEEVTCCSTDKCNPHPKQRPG

Compound | composite z-score [1] | composite z-score [2] | composite z-score [3] | z-score [4] | composite z-score [5] | composite z-score [6] | composite z-score [7] | composite z-score [8] | composite z-score [9] | composite z-score [10] | composite z-score [11] | z-score [12] | composite z-score [13] | composite z-score [14] | composite z-score [15] | composite z-score [16] | composite z-score [17] | composite z-score [18] | composite z-score [19] | composite z-score [20]
O=C1N(CCS(=O)(=O)c2ccccc2)c2ccccc2[C@H]2OC(c3ccc(OCCCO)cc3)=N[C@@]12Cc1ccccc1 | 1.29 | 1.1 | 1.08 | -1.49 (inactive) | 0.896 | 1.05 | 1.03 | 1.1 | 1.04 | 1.04 | 0.474 | -0.733 | 0.949 | 1.27 | 0.517 | 0.0101 | 0.337 | -0.0321 | 2.03 | 1.66
O=C1OCCC=C[C@H]2OC34C=CCN(Cn5nnc6ccccc65)C(=O)[C@H]3N(CCCO)C(=O)[C@@H]4C12 (stereo not given in full) | -0.783 | -0.264 | 0.0963 | -1.05 (inactive) | -0.583 | -0.789 | -0.72 | -1.46 | -0.454 | 0.148 | -0.69 | -0.642 | -1.02 | -0.5 | -0.0354 | -0.112 | -0.388 | -0.527 | 0.879 | 0.204
COc1ccc([Si](C)(C)[C@@H]2[C@@H](CCO)O[C@]3(C(=O)N(Cc4ccccc4)c4ccc(N5CCOC5=O)cc43)[C@H]2C)cc1 | 1.54 | 0.0274 | -0.0546 | -1.64 (inactive) | 0.24 | 0.624 | 0.254 | 0.637 | 0.406 | 0.729 | 1.35 | -4.17 | 0.217 | 0.623 | 0.521 | 0.394 | -0.0793 | 0.0139 | 0.855 | 1.09
C=CCC(OC(C)=O)[C@@H]1[C@@H](N(Cc2ccc(-c3cccc(C(F)(F)F)c3)o2)C(=O)Cc2ccc(OC)cc2)c2cc(OCCCO)ccc2N1C(=O)c1ccc(-c2ccccc2)cc1 (stereo not given in full) | -0.318 | -0.0755 | 0.541 | -1.13 (inactive) | -0.165 | -0.522 | -0.577 | -0.119 | -0.434 | 1.39 | -0.433 | 0.278 | -0.164 | -0.364 | -0.341 | 0.0079 | -0.0793 | -0.577 | -0.205 | 1.13
COC(=O)[C@@]1(Cc2ccccc2)[C@H]2c3cc(C(=O)N4CCCC4)n(CCc4ccccn4)c3C[C@H]2CN1C(=O)c1ccccc1 | 1.04 | 0.897 | 1.02 | -2.09 (inactive) | 0.874 | 1.14 | 0.142 | 0.921 | -0.37 | 1.11 | 1.43 | -1.65 | -0.204 | 2.13 | 0.842 | -0.0776 | -0.353 | 1.84 | 2.53 | 0.298
COc1ccc([Si](C)(C)[C@H]2[C@H](CC(=O)N3Cc4ccccc4C[C@H]3CO)O[C@@]3(C(=O)N(Cc4ccc(N5CCOC5=O)cc4)c4ccccc43)[C@@H]2C)cc1 | 0.149 | -0.161 | -0.345 | -0.817 (inactive) | 0.878 | 0.676 | 1.03 | 1.04 | 0.929 | 1.05 | 0.559 | -4.15 | 0.843 | -0.766 | -0.665 | -0.0944 | -0.0769 | -0.267 | 0.612 | 1.22
[N-]=[N+]=NCc1ccccc1[C@H]1OC(c2ccc(OCCCO)cc2)=N[C@@]1(Cc1ccccc1N=[N+]=[N-])C(=O)NCC(O)CO (stereo not given in full) | 1.12 | 0.33 | 0.873 | 0.451 (inactive) | 0.903 | 1.13 | -0.186 | 0.681 | -0.308 | 0.317 | 1.46 | -1.75 | -0.591 | 1.33 | 0.734 | 0.112 | 0.28 | 1.63 | 1.48 | 1.08
COc1ccc([Si](C)(C)[C@@H]2[C@@H](CCO)O[C@]3(C(=O)N(Cc4cccc(NC(=O)[C@H](C)O)c4)c4ccccc43)[C@H]2C)cc1 | 1.42 | 1.09 | 0.0838 | -2.89 (inactive) | 1.08 | 1.27 | 0.0532 | 0.399 | 0.244 | -0.437 | 1.36 | -5.17 | 0.0544 | 0.953 | -0.204 | 0.0998 | 0.223 | 0.638 | 0.999 | 0.756
COCCOC(=O)N1C(=O)[C@@]2(c3ccccc31)[C@H](c1ccc(O)cc1)N1[C@H](c3ccccc3)[C@H](c3ccccc3)OC(=O)[C@H]1[C@@H]2C(=O)N1CCN(c2ncccn2)CC1 | 1.45 | 0.0484 | 0.419 | -0.225 (inactive) | 1.04 | 1.11 | 0.194 | 0.466 | 0.259 | 0.922 | 1.29 | -1.51 | 0.332 | 0.667 | 0.618 | -0.0084 | 0.0469 | 0.927 | 0.675 | 0.692
C#CCN(Cc1ccccc1Br)[C@H](/C=C/c1ccccc1)[C@@H](O)Cc1ccccc1 | -0.699 | 0.12 | 0.857 | -1.51 (inactive) | -0.636 | -0.705 | -1.45 | -1.21 | -1.42 | 1.35 | 0.169 | -1.42 | -0.81 | -1.03 | 0.41 | -0.128 | -0.124 | 0.0108 | -0.354 | 0.192
C[C@@H]1NC(=O)[C@@H](Cc2ccccc2)NC(=O)[C@@]23C(=O)N[C@@H](Cc4ccccc4)C2[C@H](C)[C@@]2(C)O[C@H]2C3/C=C/C/C=C\CNC1=O (stereo not given in full) | 1.02 | -0.259 | -0.17 | 0.138 (inactive) | -0.2 | -0.769 | -0.318 | 0.119 | 0.0252 | 1.16 | 0.739 | -0.857 | -0.22 | -0.744 | -1.16 | -0.222 | -0.0471 | -0.281 | -0.0991 | -0.537

Reference: PubChem BioAssay
